These results are taken from the supplement of paper PMC12532568.

Each structure is given as a SMILES string. Where a name gives a salt, the structure may show the parent alone.

This assay has as its system Danio rerio larvae Tg(actc1b:ZsGreen-LC3), 3 dpf. Description: LC3 puncta relative area vs vehicle, without NH4Cl (log2 fold change); higher = more autophagosomes. To be noted: 10 µM; treatment time 16 h; NH4Cl: none. The procedure: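 Transgenic Tg(actc1b:ZsGreen-map1lc3) zebrafish larvae (2 dpf) were treated for 16 h with Tocris library compounds at 10 µM (n = 12 larvae per compound). Skeletal-muscle LC3 puncta area relative to body area was measured by high-content confocal imaging before and after 4 h of 100 mM NH4Cl (autophagic flux), normalised to vehicle (DMSO), and reported as log2 fold change.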
For the compound `CC1=NN(c2ccccc2)C(=O)C1` [Edaravone], the “LC3 puncta (log2)” value was 0.377.

As for `CN(C)CCCn1cc(C2=C(c3c[nH]c4ccccc34)C(=O)NC2=O)c2ccccc21`, the “LC3 puncta (log2)” value was 0.584.

Take `COc1cc(C(=O)OCCCN2CCCN(CCCOC(=O)c3cc(OC)c(OC)c(OC)c3)CC2)cc(OC)c1OC` [Dilazep]: the “LC3 puncta (log2)” value was 0.175.

With `S=C(S)N1CCCC1` [Pyrrolidinedithiocarbamate ammonium], the “LC3 puncta (log2)” value was determined as 0.439.

With `O=c1nc2ccccc2c2n1CC(CN1CCN(c3ccccc3)CC1)N2` (stereo not given), the “LC3 puncta (log2)” value was found to be 0.0176.

As to `O=C(O)C1=CCNCC1` [Isoguvacine hydrochloride], the “LC3 puncta (log2)” value turned out to be 0.169.

`CC(C(O)c1ccc(O)cc1)N1CCC(Cc2ccccc2)CC1` (stereo not given) [Ifenprodil hemitartrate]: the “LC3 puncta (log2)” value was -0.219.

For `N[C@@H](CSS(=O)(=O)O)C(=O)O` [S-Sulfo-L-cysteine sodium salt], the “LC3 puncta (log2)” value was -0.101.

On to `CC(C)NCC(O)COc1cccc2ccccc12` (stereo not given) [Propranolol hydrochloride], for which the “LC3 puncta (log2)” value was determined as 0.0203.

In the case of `Fc1ccc(C(c2ccc(F)cc2)N2CCN(C/C=C/c3ccccc3)CC2)cc1` [Flunarizine dihydrochloride], the “LC3 puncta (log2)” value was found to be 0.219.

On to `N[C@H]1CCN(O)C1=O`, for which the “LC3 puncta (log2)” value worked out at 0.0498.

In the case of `CCCCOc1cc(CC2CNC(=O)N2)ccc1OC` (stereo not given), the “LC3 puncta (log2)” value is -0.122.

Consider `O=S(=O)(c1cccc2cnccc12)N1CCCNCC1` [Fasudil hydrochloride], for which the “LC3 puncta (log2)” value turned out to be 0.598.

Consider `COc1cc2c(CCNC(C)=O)c[nH]c2cc1Cl` [6-Chloromelatonin], for which the “LC3 puncta (log2)” value is -0.363.

`NC(N)=NC(N)=Nc1cccc(Cl)c1` [m-Chlorophenylbiguanide hydrochloride]: the “LC3 puncta (log2)” value turned out to be 0.136.

For `CC1=C(/C=C/C(C)=C/C=C/C(C)=C/C(=O)O)C(C)(C)CCC1` [Retinoic acid], the “LC3 puncta (log2)” value stood at 0.44.

`CC[C@@H]1C(=O)OC[C@@H]1Cc1cncn1C` [Pilocarpine hydrochloride]: the “LC3 puncta (log2)” value was 0.203.

As to `CC(C)NC[C@H](O)COc1cccc2ccccc12` [(S)-(-)-Propranolol hydrochloride], the “LC3 puncta (log2)” value was 0.355.

As to `CC12CC3CC(C)(C1)CC(N)(C3)C2` [Memantine hydrochloride], the “LC3 puncta (log2)” value turned out to be 0.145.

In the case of `CC(C)NCC(O)c1ccc2ccccc2c1` (stereo not given) [Pronethalol hydrochloride], the “LC3 puncta (log2)” value stood at 0.437.

`O=C(/C=C/c1ccc(O)c(O)c1)O[C@H](Cc1ccc(O)c(O)c1)C(=O)O` [Rosmarinic acid]: the “LC3 puncta (log2)” value turned out to be 0.0606.

With `NC(=O)OCC(COC(N)=O)c1ccccc1` [Felbamate], the “LC3 puncta (log2)” value is -0.737.

In the case of `Cc1ccc(OCC(O)C(C)NC(C)C)c2c1CCC2` (stereo not given) [ICI 118,551 hydrochloride], the “LC3 puncta (log2)” value is -0.0345.

As for `O=[N+]([O-])c1cc2nc(O)c(O)nc2cc1[N+](=O)[O-]`, the “LC3 puncta (log2)” value is 0.0864.

Take `N[C@H](C(=O)O)c1cc(O)cc(O)c1`: the “LC3 puncta (log2)” value came to 0.537.

Consider `O=C(O)c1cc(=O)c2ccccc2[nH]1` [Kynurenic acid], for which the “LC3 puncta (log2)” value is 0.00327.

As for `COc1cc2nc(N3CCN(C(=O)c4ccco4)CC3)nc(N)c2cc1OC` [Prazosin hydrochloride], the “LC3 puncta (log2)” value was -0.131.

As to `CCCCCCN(CCCCCC)C(=O)Cc1c(-c2ccc(F)cc2)[nH]c2ccccc12`, the “LC3 puncta (log2)” value was 0.084.

As for `CCOC(=O)C1=C[C@]2(CC)CCCN3CCc4c(n1c1ccccc41)[C@@H]32` [Vinpocetine], the “LC3 puncta (log2)” value amounted to 0.406.

Take `c1ccc2sc(N3CCN(Cc4ccc5c(c4)OCO5)CC3)nc2c1` [2-[1-(4-Piperonyl)piperazinyl]benzothiazole]: the “LC3 puncta (log2)” value stood at 0.135.

On to `Cc1noc(NS(=O)(=O)c2ccc(N)cc2)c1C` [Sulfisoxazole], for which the “LC3 puncta (log2)” value was found to be 0.239.

`NC(N)=Nc1ccc(Cl)cc1` [4-Chlorophenylguanidine hydrochloride]: the “LC3 puncta (log2)” value was -0.45.

In the case of `O=C(NCCCN1CCCCCC1)C(c1ccccc1)C1CCCCC1` (stereo not given), the “LC3 puncta (log2)” value came to 0.0552.

As for `CC(C)NC[C@@H](O)COc1cccc2ccccc12` [(R)-(+)-Propranolol hydrochloride], the “LC3 puncta (log2)” value turned out to be 0.00434.

In the case of `c1cc2c(cc1C1CCCCC1)c1c3n2CCNC3CCC1` (stereo not given) [Tetrindole mesylate], the “LC3 puncta (log2)” value worked out at 0.672.

Turning to `O=C(OCCN1CCOCC1)C1(c2ccccc2)CCCCC1` [PRE-084 hydrochloride], the “LC3 puncta (log2)” value worked out at 0.215.

In the case of `O=C1CC2(CCCC2)CC(=O)N1CCNCC1COc2ccccc2O1` (stereo not given), the “LC3 puncta (log2)” value was 0.301.

With `CC(Cc1ccc(O)c(O)c1)(NN)C(=O)O` [(S)-(-)-Carbidopa], the “LC3 puncta (log2)” value amounted to 0.0108.

For `NC(C(=O)O)c1cc(O)cc(O)c1` (racemic), the “LC3 puncta (log2)” value was 0.194.

For `N[C@H](C(=O)O)c1ccc(C(=O)O)c(O)c1` [(S)-4-Carboxy-3-hydroxyphenylglycine], the “LC3 puncta (log2)” value was -0.331.
